# Where “and” joins values, the source holds several entries; their conditions need not be identical. Equal values may be shown once. Calls of active or inactive are those of the source. Unless noted, the rule behind the calls is not given here.
# Key:
# [1] = liver-stage malaria parasite growth inhibition, primary screen, cell-based, HepG2, luciferase luminescence, HepG2 viability (AID 624349; in the data active = parasite load remaining mostly below about 12%, no sharp cut-off; inactive = mostly above about 10%;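 note: 100% = mean of DMSO negative control wells on the same plate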); settings: P. berghei liver stage in HepG2, luciferase luminescence, concentration not given here; parasite load remaining: stronger effect = lower value; viability: measured here: HepG2 viability without parasites
# [2] = Cy5 fluorescence interference with SSB-bound oligo, artefact control for HCV NS3 helicase inhibitor project, biochemical, NIH Clinical Collection, E. coli SSB (AID 743268)
# [3] = test system: Hepatitis C virus NS3 helicase; assay: HCV NS3 helicase inhibitors, primary screen, biochemical, fluorescence polarization, NIH Clinical Collection (AID 743270); settings: NS3 helicase binding to Cy5-dT15 DNA, stronger effect = higher value, concentration not given here
# [4] = target: Single-stranded DNA-binding protein (Escherichia coli (strain K12)) (UniProt P0AGE0); assay: E. coli SSB displacement from DNA, counter-screen for HCV NS3 helicase inhibitor project, biochemical, fluorescence polarization, NIH Clinical Collection (AID 743271; in the data active = inhibition above about 28%); settings: stronger effect = higher value, concentration not given here
# [5] = fluorescence interference in NS3h assay format, artefact control for HCV NS3 helicase inhibitor project, biochemical, NIH Clinical Collection (AID 743272); settings: fluorescence interference counterscreen, stronger effect = lower value;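 note: HCV NS3 helicase with a Cy5 labelled single stranded DNA probe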
# [6] = test system: Neuropilin-2 / VEGF-C interaction (human); assay: inhibitors of NRP2–VEGF-C binding, biochemical, microplate binding format, z-score (AID 743281); settings: microplate NRP2/VEGF-C binding assay; stronger effect = lower value
# [7] = modulation of C. elegans fzo-1 (AID 1259413);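 note: fzo-1 mutant C. elegans worms in liquid wells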; settings: C. elegans fzo-1 modulator screen, mean read-out; stronger effect = higher value
# [8] = sensitizers of A549 cells to miR-34 induction, primary screen, imaging, A549 dox-inducible miR-34, nuclei and caspase counts (AID 1347080;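 active = compounds whose cell count with miR-34 switched on is under 0.7 times the count with it off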); settings: A549 miR-34 inducible, Hoechst nuclei count, 48 h
# [9] = viability rescue of complex I mutant cybrids, primary screen, cell-based, galactose medium, ATP luminescence (AID 1645843;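 active = z-score of at least 1.8 in each of two replicates, scored against plate mean and spread of sample wells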;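 note: positive z means more ATP and so rescue of galactose-driven cybrid death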); settings: complex I mutant cybrid cells, 72 h, stronger effect = higher value
# [10] = survival rescue of mitochondrial mutant cells in low glucose, primary screen, MELAS cybrids, Rieske KO mouse fibroblasts, CellTiter-Glo (AID 1508586;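 active = mean z-score across replicates of 1.96 or higher in either the MELAS or the Rieske mutant cell line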;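 note: z relative to plate mean and SD of compound and empty wells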)
# [11] = stronger effect = lower value, cell number ratio, induced over uninduced
# [12] = measured here: relative caspase fold change +Dox/-Dox
# [13] = measured here: total cells with miR-34 induction, stronger effect = lower value
# [14] = measured here: total cells without miR-34 induction
# [15] = MELAS cybrid survival, CellTiter-Glo 48 h, stronger effect = higher value
# [16] = Rieske KO mouse fibroblast survival, CellTiter-Glo 72 h
structure (smiles),measurement,setting,value
Cc1c(O)c(=O)ccn1C,parasite load remaining,[1],103% (inactive)
same,viability,[1],77.2%
same,fluorescence ratio,[2],0.96 (inactive)
same,inhibition,[3],1.98% (inactive)
same,inhibition,[4],6.83% (inactive)
same,fluorescence ratio,[5],0.92 (inactive)
same,z-score,[6],-1.2 (inactive)
same,mean signal,[7],235 (inactive)
same,fold change,[8]; [11],0.87 (inactive) and 0.909 (inactive)
same,fold change,[8]; [12],0.877 and 1.84
same,cell count,[8]; [13],8280 and 9190
same,cell count,[8]; [14],9520 and 10100
same,z-score,[9],0.65 (inactive)
CO/N=C(/C(=O)N[C@@H]1C(=O)N2C(C(=O)O)=C(COC(N)=O)CS[C@H]12)c1ccco1,mean signal,[7],235 (inactive)
C[C@@H]1C[C@H]2[C@@H]3CCC4=CC(=O)C=CC4(C)[C@@]3(F)[C@@H](O)CC2(C)[C@@]1(O)C(=O)CO (stereo partly specified),mean signal,[7],285 (inactive)
CC(=O)N1CCN(c2ccc(OC[C@H]3CO[C@](Cn4ccnc4)(c4ccc(Cl)cc4Cl)O3)cc2)CC1,fluorescence ratio,[2],0.93 (inactive)
same,inhibition,[3],4.36% (inactive)
same,inhibition,[4],13.8% (inactive)
same,fluorescence ratio,[5],0.91 (inactive)
same,z-score,[6],0.168 (inactive)
same,mean signal,[7],283 (inactive)
same,z-score,[10]; [15],1.22 (inactive) and -0.0928 (inactive)
same,z-score,[10]; [16],0.853 and 1.14
same,z-score,[9],-1.2 (inactive) and -0.985 (inactive) and -1.05 (inactive)
C#C[C@]1(OC(C)=O)CC[C@H]2[C@@H]3CCC4=CC(=O)CC[C@@H]4[C@H]3CCC21C (stereo partly specified),mean signal,[7],228 (inactive)
CN1CCN(c2nc3cc(C(F)(F)F)ccc3n3cccc23)CC1,parasite load remaining,[1],58.1% (inactive)
same,viability,[1],68%
same,fluorescence ratio,[2],0.95 (inactive)
same,inhibition,[3],-10.7% (inactive)
same,inhibition,[4],1.97% (inactive)
same,fluorescence ratio,[5],0.95 (inactive)
same,z-score,[6],-0.53 (inactive)
same,mean signal,[7],175 (inactive)
same,fold change,[8]; [11],1 (inactive) and 0.87 (inactive)
same,fold change,[8]; [12],1.47 and 0.615
same,cell count,[8]; [13],7250 and 7950
same,cell count,[8]; [14],7230 and 9140
same,z-score,[9],-0.85 (inactive) and -1.01 (inactive)
CC(C)N=c1cc2n(-c3ccc(Cl)cc3)c3ccccc3nc-2cc1Nc1ccc(Cl)cc1,fluorescence ratio,[2],0.94 (inactive)
same,inhibition,[3],8.52% (inactive)
same,inhibition,[4],6.69% (inactive)
same,fluorescence ratio,[5],0.96 (inactive)
same,z-score,[6],1.38 (inactive)
same,mean signal,[7],220 (inactive)
same,z-score,[10]; [15],-0.332 (inactive) and -3.07 (inactive)
same,z-score,[10]; [16],0.691 and -0.422
same,z-score,[9],-1.15 (inactive)
CS(=O)(=O)c1ccc(-c2cc(Br)sc2-c2ccc(F)cc2)cc1,parasite load remaining,[1],10.4% (inactive)
same,viability,[1],69.4%
same,fluorescence ratio,[2],0.96 (inactive)
same,inhibition,[3],5.02% (inactive)
same,inhibition,[4],4.33% (inactive)
same,fluorescence ratio,[5],0.95 (inactive)
same,z-score,[6],-0.424 (inactive)
same,mean signal,[7],233 (inactive)
same,fold change,[8]; [11],0.877 (inactive) and 0.852 (inactive) and 0.867 (inactive)
same,fold change,[8]; [12],1.92 and 0.768 and 0.919
same,cell count,[8]; [13],8710 and 4800 and 6290
same,cell count,[8]; [14],9930 and 5630 and 7260
same,z-score,[9],-0.985 (inactive) and -0.57 (inactive)
O=C1NC(=O)N(C2CC(O)C(CO)O2)CC1F (stereo unspecified),mean signal,[7],241 (inactive)
O=C1N[C@H](C(=O)O)CS1,parasite load remaining,[1],95.8% (inactive)
same,viability,[1],70.6%
same,fluorescence ratio,[2],1.02 (inactive)
same,inhibition,[3],-3.56% (inactive)
same,inhibition,[4],-3.18% (inactive)
same,fluorescence ratio,[5],0.96 (inactive)
same,z-score,[6],-0.587 (inactive)
same,mean signal,[7],242 (inactive)
CC1(C)O[C@@H]2C[C@H]3[C@@H]4C[C@H](F)C5=CC(=O)C=CC5(C)[C@@]4(F)[C@@H](O)CC3(C)C2(C(=O)CO)O1 (stereo partly specified),mean signal,[7],256 (inactive)
CC1(C)O[C@@H]2C[C@H]3[C@@H]4C[C@H](F)C5=CC(=O)C=CC5(C)[C@H]4[C@@H](O)CC3(C)C2(C(=O)CO)O1 (stereo partly specified),mean signal,[7],250 (inactive)
CCCN1CC(CSC)CC2c3cccc4[nH]cc(c34)CC21 (stereo unspecified),outcome,[6],inactive
same,mean signal,[7],184 (inactive)
same,fold change,[8]; [11],0.922 (inactive)
same,fold change,[8]; [12],1.17
same,cell count,[8]; [13],9040
same,cell count,[8]; [14],9810
same,z-score,[9],-0.235 (inactive)
CCC(=O)O[C@]1(C(=O)CCl)[C@@H](C)C[C@H]2[C@@H]3CCC4=CC(=O)C=CC4(C)[C@@]3(F)[C@@H](O)CC21C (stereo partly specified),mean signal,[7],254 (inactive)
COCC1=C(C(=O)OC(C)OC(=O)OC(C)C)N2C(=O)[C@@H](NC(=O)/C(=N\OC)c3csc(N)n3)[C@H]2SC1 (stereo partly specified),outcome,[6],inactive
same,mean signal,[7],270 (inactive)
same,z-score,[10]; [15],-0.0637 (inactive)
same,z-score,[10]; [16],-0.177
COc1cccc2c1C(=O)c1c(O)c3c(c(O)c1C2=O)C[C@@](O)(C(C)=O)C[C@@H]3OC1CC(N)C(O)C(C)O1 (stereo partly specified),parasite load remaining,[1],-2.09% (inactive) and 8.79% (inactive)
same,viability,[1],1.35% and 23.3%
same,fluorescence ratio,[2],1.07 (inactive)
same,inhibition,[3],6.82% (inactive)
same,inhibition,[4],3.34% (inactive)
same,fluorescence ratio,[5],0.55 (active)
same,mean signal,[7],273 (inactive)
same,fold change,[8]; [11],1.08 (inactive) and 1.04 (inactive)
same,fold change,[8]; [12],0.669 and 0.978
same,cell count,[8]; [13],1690 and 2610
same,cell count,[8]; [14],1560 and 2520
same,z-score,[9],-1.5 (inactive) and -0.935 (inactive)
COc1cc([C@@H]2c3cc4c(cc3[C@@H](O[C@@H]3O[C@@H]5CO[C@@H](C)O[C@H]5[C@H](O)[C@H]3O)[C@H]3COC(=O)[C@H]23)OCO4)cc(OC)c1O,parasite load remaining,[1],189% (inactive) and 77.5% (inactive) and 87.8% (inactive)
same,viability,[1],114% and 71.8% and 103%
same,fluorescence ratio,[2],1.02 (inactive)
same,inhibition,[3],0.66% (inactive)
same,inhibition,[4],2.76% (inactive)
same,fluorescence ratio,[5],1.01 (inactive)
same,z-score,[6],-1.12 (inactive)
same,mean signal,[7],267 (inactive)
same,fold change,[8]; [11],0.888 (inactive) and 1.07 (inactive)
same,fold change,[8]; [12],1.6 and 0.504
same,cell count,[8]; [13],2840 and 3400
same,cell count,[8]; [14],3200 and 3170
same,z-score,[10]; [15],-0.423 (inactive) and -1.1 (inactive)
same,z-score,[10]; [16],-0.861 and 0.337
same,z-score,[9],-2.08 (inactive)
CN1CCN2c3ncccc3Cc3ccccc3C2C1 (stereo unspecified),parasite load remaining,[1],85% (inactive)
same,viability,[1],76.9%
same,fluorescence ratio,[2],0.98 (inactive)
same,inhibition,[3],-1.97% (inactive)
same,inhibition,[4],-2.76% (inactive)
same,fluorescence ratio,[5],0.93 (inactive)
same,z-score,[6],-0.469 (inactive)
same,mean signal,[7],257 (inactive)
same,fold change,[8]; [11],0.923 (inactive) and 0.892 (inactive) and 0.933 (inactive)
same,fold change,[8]; [12],1.2 and 4.96 and 1.4
same,cell count,[8]; [13],9270 and 8700 and 7820
same,cell count,[8]; [14],10000 and 9750 and 8380
same,z-score,[10]; [15],0.00763 (inactive) and -0.808 (inactive)
same,z-score,[10]; [16],0.866 and 0.0762
same,z-score,[9],0.645 (inactive) and -0.265 (inactive)
CC#C[C@]1(O)CC[C@H]2[C@@H]3CCC4=CC(=O)CCC4=C3[C@@H](c3ccc(N(C)C)cc3)CC21C (stereo partly specified),outcome,[6],inactive
same,mean signal,[7],225 (inactive)
CC12CC[C@@H]3c4ccc(O)cc4CC[C@H]3[C@@H]1CC[C@@H]2O (stereo partly specified),outcome,[6],inactive
same,mean signal,[7],233 (inactive)
C#C[C@]1(O)CC[C@H]2[C@@H]3CCC4=CC(=O)CC[C@@H]4[C@H]3CCC21CC (stereo partly specified),outcome,[6],inactive
same,mean signal,[7],225 (inactive)
C#C[C@]1(O)CC[C@H]2[C@@H]3CCc4cc(OC)ccc4[C@H]3CCC21C (stereo partly specified),outcome,[6],inactive
same,mean signal,[7],241 (inactive)
COc1cc(CNC(=O)CCCC/C=C\C(C)C)ccc1O,parasite load remaining,[1],83.7% (inactive)
same,viability,[1],75.2%
same,fluorescence ratio,[2],0.95 (inactive)
same,inhibition,[3],-6.73% (inactive)
same,inhibition,[4],1.44% (inactive)
same,fluorescence ratio,[5],0.9 (inactive)
same,z-score,[6],1.86 (inactive)
same,mean signal,[7],250 (inactive)
C=CC[C@@H]1/C=C(\C)C[C@H](C)C[C@H](OC)[C@H]2OC(O)(C(=O)C(=O)N3CCCC[C@H]3C(=O)O[C@H](/C(C)=C/[C@@H]3CC[C@@H](O)[C@H](OC)C3)[C@H](C)[C@@H](O)CC1=O)[C@H](C)C[C@@H]2OC,outcome,[6],inactive
same,mean signal,[7],274 (inactive)
C#C[C@]1(O)CC[C@H]2[C@@H]3CCc4cc(O)ccc4[C@H]3CCC21C (stereo partly specified),outcome,[6],inactive
same,mean signal,[7],242 (inactive)
C[C@@H]1C[C@H]2[C@@H]3C[C@H](F)C4=CC(=O)C(Cl)=CC4(C)[C@@]3(F)[C@@H](O)CC2(C)[C@@]1(O)C(=O)CO (stereo partly specified),outcome,[6],inactive
same,mean signal,[7],273 (inactive)
CC12CC[C@@H]3c4ccc(OS(=O)(=O)O)cc4CC[C@H]3[C@@H]1CCC2=O (stereo partly specified),outcome,[6],inactive
same,mean signal,[7],260 (inactive)
CC(=O)[C@H]1CC[C@H]2[C@@H]3CCC4=CC(=O)CCC4(C)[C@H]3CCC12C (stereo partly specified),outcome,[6],inactive
same,mean signal,[7],279 (inactive)
